Where “and” joins values, the source holds several entries; their conditions need not be identical. Equal values may be shown once. Results filed as inconclusive are left out. Calls of active or inactive are those of the source. Calls come from the whole dose curve; as a rule, active = well fitted curve in the direction sought with a large enough effect; inconclusive = small, poorly fitted or top-dose-only effect, or another doubt; inactive = no such curve, though single readings can be large; an effect the other way counts as inactive or inconclusive.
Assays:
[1] = qHTS Assay for Identifying Gametocytocidal Compounds (AID 743244);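 note: actives lower the fluorescent signal which means gametocytes are killed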; settings: P. falciparum 3D7 stage III-V gametocytes, alamarBlue, 72 h; max response: hits give low values
In short: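 Stage III–V gametocytes of P. falciparum 3D7 were seeded at 20,000 cells/well onto pre-dispensed compounds. After 72 h, 37 °C, 5% CO2, alamarBlue was added for another 24 h.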

[2] = qHTS assay to identify small molecule inhibitors of chordoma cells - UCH-1 (AID 1259355); note: nearly all actives have a fitted effect of over 55% in size
In short: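 800 cells/well, overnight attach; compounds pinned at 15 concs, then auranofin/camptothecin/doxorubicin/rubitecan/topotecan combo added; 48hr 37 C, 5% CO2; CellTiter-Glo, 30min RT, luminescence.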

[3] = qHTS assay to identify small molecule inhibitors of chordoma cells - UCH-2 (AID 1259356); note: series mostly up to about 46 µM
[4] = P-glycoprotein substrates identified in KB-8-5-11 adenocarcinoma cell line, qHTS therapeutic library screen (AID 1346987); settings: outcome: dose series up to 44.5 µM unless noted; note: series mostly up to about 44 µM; nearly all actives have a fitted effect of over 65% in size
In short: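 Human cervical adenocarcinoma KB-8-5-11 cells, selected in colchicine to over-express P-gp and assayed without it, were exposed for 72 h to titrated compounds. An ATP-based luminescent viability signal gave AC50.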
% is set by controls: 0 for no effect and ±100 for the full control effect.

CC[C@H]1OC(=O)C[C@@H](O)[C@H](C)[C@@H](O[C@@H]2O[C@H](C)[C@@H](O[C@H]3C[C@@](C)(O)[C@@H](O)[C@H](C)O3)[C@H](N(C)C)[C@H]2O)[C@@H](CC=O)C[C@@H](C)C(=O)/C=C/C(C)=C/[C@@H]1CO[C@@H]1O[C@H](C)[C@@H](O)[C@@H](OC)[C@H]1OC
inactive: max response [1] 19.1% and -3.87% | Potency [2] | Potency [3] | Potency [4]

CC1CC(O)CC(C)(C)C1 (stereo not given)
inactive: max response [1] -5.15% | Potency [2] | Potency [3] | Potency [4]

CCN(CC)CCOC[C@H]1O[C@@H](O)[C@H](OCCN(CC)CC)[C@@H](O)[C@@H]1O
inactive: max response [1] 6.01% | Potency [2] | Potency [3] | Potency [4]

CC[C@@H](C)[C@H](N)C(=O)O
inactive: max response [1] -5.92% | Potency [2] | Potency [3] | Potency [4]

CO/N=C(\C(=O)N[C@@H]1C(=O)N2C(C(=O)O)=C(CSC(=O)c3ccco3)CS[C@H]12)c1csc(N)n1
inactive: max response [1] -2.3% | Potency [2] | Potency [3] | Potency [4]

O=C[C@H](O)[C@@H](O)[C@@H](O)[C@H](O)CO
inactive: max response [1] -6.65% | Potency [2] | Potency [3] | Potency [4]

CC(=O)N[C@@H](C=O)[C@@H](O)[C@H](O)[C@H](O)CO
inactive: max response [1] 11.4% | Potency [2] | Potency [3] | Potency [4]

F[Si-2](F)(F)(F)(F)F
inactive: max response [1] 2.76% | Potency [2] | Potency [3] | Potency [4]

CCCCCCCCCCCCCCCC(=O)OC[C@@H](O)[C@H]1OC[C@H](O)[C@H]1O
inactive: max response [1] -10.2% | Potency [2] | Potency [3] | Potency [4]

OC/C=C/c1ccccc1
inactive: max response [1] 2.6% | Potency [2] | Potency [3] | Potency [4]

O=C1c2ccccc2CN2C(=O)c3ccccc3CN12
inactive: max response [1] 10.5% | Potency [2] | Potency [3] | Potency [4]

CCOc1ccc(S(=O)(=O)O)c2cccnc12
inactive: max response [1] 1.62% | Potency [2] | Potency [3] | Potency [4]

COc1ccc(C(=O)CCC(=O)O)c2ccccc12
inactive: max response [1] -11.7% | Potency [2] | Potency [3] | Potency [4]

CCOC(=O)Cc1ccc(-c2ccccc2)cc1
inactive: max response [1] -12.4% | Potency [2] | Potency [3] | Potency [4]

CO/N=C(\C(=O)N[C@@H]1C(=O)N2C(C(=O)O)=CCS[C@H]12)c1csc(N)n1
inactive: max response [1] 5.71% | Potency [2] | Potency [3] | Potency [4]

CC(C)(O/N=C(\C(=O)N[C@@H]1C(=O)N2C(C(=O)[O-])=C(C[n+]3ccccc3)CS[C@H]12)c1csc(N)n1)C(=O)O
inactive: max response [1] 20.4% | Potency [2] | Potency [3] | Potency [4]

CCCCCCCCCCCCOCCCN
inactive: max response [1] -2.81% | Potency [2] | Potency [3] | Potency [4]

COc1cc2c(cc1OC)[C@@H](Cc1cc(OC)c(OC)c(OC)c1)[N+](C)(CCCOC(=O)CC/C=C/CCC(=O)OCCC[N+]1(C)CCc3cc(OC)c(OC)cc3[C@H]1Cc1cc(OC)c(OC)c(OC)c1)CC2 (stereo not given in full)
inactive: max response [1] 7.25% and 6.59% | Potency [2] | Potency [3] | Potency [4]

CCC(O)c1ccccc1 (stereo not given)
inactive: max response [1] 11% | Potency [2] | Potency [3] | Potency [4]

Cc1ncc(COP(=O)(O)O)c(CN)c1O
inactive: max response [1] -10.8% | Potency [2] | Potency [3] | Potency [4]

CC(=O)Nc1c(I)c(C(=O)N[C@H]2C(O)O[C@H](CO)[C@@H](O)[C@@H]2O)c(I)c(N(C)C(C)=O)c1I (stereo not given in full)
inactive: max response [1] 5.57% | Potency [2] | Potency [3] | Potency [4]

NS(=O)(=O)c1cc2c(cc1Cl)NC(Cc1ccccc1)NS2(=O)=O (stereo not given)
inactive: max response [1] 18.5% | Potency [2] | Potency [3] | Potency [4]

C=O
inactive: max response [1] 20.4% | Potency [2] | Potency [3] | Potency [4]

CNC(=O)c1c(I)c(C(=O)NCC(=O)Nc2c(I)c(C(=O)O)c(I)c(C(=O)NCCO)c2I)c(I)c(N(C)C(C)=O)c1I
inactive: max response [1] 1.95% | Potency [2] | Potency [3] | Potency [4]

CC(CNC(=O)c1cccnc1)NC(=O)c1cccnc1 (stereo not given)
inactive: max response [1] -8.6% | Potency [2] | Potency [3] | Potency [4]

CCc1cn([C@H]2C[C@H](O)[C@@H](CO)O2)c(=O)[nH]c1=O
inactive: max response [1] 16.3% | Potency [2] | Potency [3] | Potency [4]

NCCCC[C@H](N)C(=O)O
inactive: max response [1] 5.86% | Potency [2] | Potency [3] | Potency [4]

CC(C)(COP(=O)(O)OP(=O)(O)OC[C@H]1O[C@@H](n2cnc3c(N)ncnc32)[C@H](O)[C@@H]1OP(=O)(O)O)C(O)C(=O)NCCC(=O)NCCS (stereo not given in full)
inactive: max response [1] -9.49% | Potency [2] | Potency [3] | Potency [4]

Oc1ccc(Cl)c2c1CCC2
inactive: max response [1] -5.98% | Potency [2] | Potency [3] | Potency [4]

CSCCC(N)C(=O)O (stereo not given)
inactive: max response [1] -5.15% | Potency [2] | Potency [3] | Potency [4]

Source: PubChem BioAssay (NCATS)
